Reference: PubChem BioAssay (EPA / NIEHS)
Active and inactive are the calls of the source. How the source made its calls: active means hit-call score of the fitted dose curve at least 0.9, where 1 is the maximum; inactive means score below 0.9.

Experiments:
[1] = ATG_CRE_CIS: Attagene CIS-FACTORIAL HepG2 Assay for human cAMP Responsive Element (CRE) binding protein 3 (AID 2282926); settings: HepG2 CRE cis-reporter, Attagene multiplexed mRNA; actives raise or lower the signal
Procedure, shortened: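 Readout: fluorescently labelled reporter transcripts resolved by capillary electrophoresis after RT-PCR, taken 24 h post-dosing in transfected HepG2. Endogenous transcription factor activity drives each cis-element reporter; gain or loss of signal fitted relative to DMSO control.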

[2] = target: CCAAT/enhancer-binding protein beta (Homo sapiens) (UniProt P17676); assay: ATG_C_EBP_CIS: Attagene CIS-FACTORIAL HepG2 Assay for human CCAAT/Enhancer Binding Protein (C/EBP) beta (AID 2282927); settings: HepG2 Attagene cis-factorial transcription factor reporter; actives raise or lower the signal
CCAAT/enhancer-binding protein beta (Homo sapiens), sequence (P17676 whole entry, looked up): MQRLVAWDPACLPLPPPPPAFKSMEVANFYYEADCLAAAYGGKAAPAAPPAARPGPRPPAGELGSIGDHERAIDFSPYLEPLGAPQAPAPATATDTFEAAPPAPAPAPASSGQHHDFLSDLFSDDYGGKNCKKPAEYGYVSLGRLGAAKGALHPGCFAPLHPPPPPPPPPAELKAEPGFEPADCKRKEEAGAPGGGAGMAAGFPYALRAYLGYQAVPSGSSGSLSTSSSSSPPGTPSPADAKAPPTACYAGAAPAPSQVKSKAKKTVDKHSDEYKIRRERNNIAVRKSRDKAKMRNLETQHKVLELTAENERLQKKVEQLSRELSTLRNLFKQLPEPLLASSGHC
Procedure, shortened: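 RT-PCR/capillary electrophoresis fluorescence of reporter mRNA, 24 h post-dose, in HepG2 cells carrying transfected cis-promoter reporter units. Bidirectional curve fitting against DMSO baseline captures gain or loss of signal.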

[3] = ATG_CMV_CIS: Attagene CIS-FACTORIAL HepG2 Assay for human CMV (Internal Marker) (AID 2282928); settings: HepG2 CMV promoter reporter, transcription factor profiling; actives raise or lower the signal;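 further: endpoint acts as a background internal control marker rather than a target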
Procedure, shortened: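 Bidirectional fits against DMSO are applied to reporter mRNA, read by RT-PCR with capillary electrophoresis, from HepG2 cells exposed 24 h. The endpoint serves as an internal CMV background marker within the cis-factorial reporter panel.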

[4] = ATG_DR4_LXR_CIS: Attagene CIS-FACTORIAL HepG2 Assay for human Liver X Receptor (LXR), DR4 submotif (AID 2282929); settings: HepG2 Attagene DR4 cis-reporter, mRNA transcription; actives raise or lower the signal
Procedure, shortened: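 HepG2 cells transiently transfected with cis-promoter-driven multiplexed reporter units (DR4 element) were dosed for 24 h. Reporter mRNA was quantified by RT-PCR, fluorescent primer extension, HpaI digestion and capillary electrophoresis; bidirectional fitting versus DMSO baseline.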

[5] = target: Aryl hydrocarbon receptor (Homo sapiens) (UniProt P35869); assay: ATG_Ahr_CIS: Attagene CIS-FACTORIAL HepG2 Assay for human Aryl Hydrocarbon Receptor (Ahr) (AID 2282930); settings: HepG2 AhR cis-factorial reporter transcription; actives raise or lower the signal
Aryl hydrocarbon receptor (Homo sapiens), sequence (P35869 whole entry, looked up): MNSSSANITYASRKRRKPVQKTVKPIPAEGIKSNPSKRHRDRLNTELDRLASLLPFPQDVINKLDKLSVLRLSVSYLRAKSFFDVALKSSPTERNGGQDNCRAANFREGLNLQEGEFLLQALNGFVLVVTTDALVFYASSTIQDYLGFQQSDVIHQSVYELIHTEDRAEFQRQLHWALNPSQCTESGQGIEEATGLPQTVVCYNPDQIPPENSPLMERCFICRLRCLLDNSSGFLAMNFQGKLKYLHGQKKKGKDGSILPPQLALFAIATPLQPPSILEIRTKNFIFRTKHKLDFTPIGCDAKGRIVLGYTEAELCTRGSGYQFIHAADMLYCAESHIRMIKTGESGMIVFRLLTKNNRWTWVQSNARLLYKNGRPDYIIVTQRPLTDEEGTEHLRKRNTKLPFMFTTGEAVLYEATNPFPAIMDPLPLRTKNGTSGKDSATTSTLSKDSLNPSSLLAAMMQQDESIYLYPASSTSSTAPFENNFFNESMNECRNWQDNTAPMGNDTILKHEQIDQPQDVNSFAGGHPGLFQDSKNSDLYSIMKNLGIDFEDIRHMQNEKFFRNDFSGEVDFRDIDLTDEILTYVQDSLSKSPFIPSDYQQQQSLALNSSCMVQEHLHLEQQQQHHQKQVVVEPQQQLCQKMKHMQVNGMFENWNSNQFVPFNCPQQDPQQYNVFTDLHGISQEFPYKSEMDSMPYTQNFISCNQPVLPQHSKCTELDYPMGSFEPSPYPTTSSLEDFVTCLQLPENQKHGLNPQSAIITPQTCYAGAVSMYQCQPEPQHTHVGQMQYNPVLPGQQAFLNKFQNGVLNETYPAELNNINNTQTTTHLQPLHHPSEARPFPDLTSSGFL
Procedure, shortened: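 HepG2 cells transiently transfected with cis-element-driven multiplexed reporter transcription units; endogenous transcription factor activity measured as reporter mRNA 24 h after dosing. RT-PCR, 6-FAM labelling, HpaI digestion, capillary electrophoresis; bidirectional fitting versus DMSO baseline.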

[6] = ATG_AP_1_CIS: Attagene CIS-FACTORIAL HepG2 Assay for human Activator Protein 1 (AP-1) (AID 2282931); settings: HepG2 Attagene cis-factorial AP-1 reporter mRNA; actives raise or lower the signal
Procedure, shortened: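 HepG2 cells transiently transfected with cis-element-driven multiplex reporter units; 24 h compound exposure. Reporter mRNA quantified by RT-PCR, FAM-labelled fragments resolved by capillary electrophoresis; bidirectional fit versus DMSO baseline.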

[7] = ATG_AP_2_CIS: Attagene CIS-FACTORIAL HepG2 Assay for human Activator Protein 2 (AP-2) (AID 2282932); settings: HepG2 AP-2 cis-reporter, Attagene transcription factor profiling; actives raise or lower the signal
Procedure, shortened: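 Cells (HepG2) transfected with promoter-driven reporter constructs, treated 24 h. Total RNA reverse-transcribed, reporter cDNA PCR-amplified, FAM-labelled by primer extension, digested, resolved by capillary electrophoresis. Activity fitted both directions versus DMSO.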

[8] = ATG_BRE_CIS: Attagene CIS-FACTORIAL HepG2 Assay for human Bone Morphogenetic Protein (BMP) Response Element (BRE) (AID 2282933); settings: HepG2 BMP response element reporter, Attagene transcription factor profiling; actives raise or lower the signal
Procedure, shortened: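 Read-out: reporter mRNA induction quantified by RT-PCR and capillary electrophoresis after 24 h chemical exposure of transfected HepG2 cells. Endogenous factor activity on the BMP response element; gain or loss fitted against DMSO baseline.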

[9] = target: Retinoic acid receptor alpha (Homo sapiens) (UniProt P10276); assay: ATG_DR5_RAR_CIS: Attagene CIS-FACTORIAL HepG2 Assay for human Retinoic Acid Receptor Alpha (RARE), DR5 submotif (AID 2282934); settings: HepG2 Attagene cis-factorial RARE DR5 reporter, mRNA; actives raise or lower the signal
Retinoic acid receptor alpha (Homo sapiens), sequence (P10276 whole entry, looked up): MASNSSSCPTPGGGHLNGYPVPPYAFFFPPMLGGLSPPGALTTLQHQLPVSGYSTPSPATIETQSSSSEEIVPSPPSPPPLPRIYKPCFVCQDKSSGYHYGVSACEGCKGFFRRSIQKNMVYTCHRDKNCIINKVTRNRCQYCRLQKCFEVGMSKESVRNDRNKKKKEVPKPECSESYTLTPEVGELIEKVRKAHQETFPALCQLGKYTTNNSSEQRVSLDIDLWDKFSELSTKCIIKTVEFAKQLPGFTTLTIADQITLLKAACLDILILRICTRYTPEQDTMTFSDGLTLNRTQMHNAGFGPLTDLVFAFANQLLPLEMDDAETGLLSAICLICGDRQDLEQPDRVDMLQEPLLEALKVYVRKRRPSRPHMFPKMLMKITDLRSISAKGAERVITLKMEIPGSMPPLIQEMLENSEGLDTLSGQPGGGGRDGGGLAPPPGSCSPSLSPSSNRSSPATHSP
Procedure, shortened: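 HepG2 cells transiently transfected with multiplexed reporter units under cis (DR5 RARE) promoters, so endogenous transcription factor activity is measured. After 24 h compound exposure, reporter mRNA is quantified by RT-PCR with fluorescent labelling and capillary electrophoresis; bidirectional fitting versus DMSO.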

[10] = target: Transcription factor E2F1 (Homo sapiens) (UniProt Q01094); assay: ATG_E2F_CIS: Attagene CIS-FACTORIAL HepG2 Assay for human E2F Transcription Factor 1 (AID 2282935); settings: HepG2 Attagene cis-reporter, E2F reporter RNA transcripts; actives raise or lower the signal
Transcription factor E2F1 (Homo sapiens), sequence (Q01094 whole entry, looked up): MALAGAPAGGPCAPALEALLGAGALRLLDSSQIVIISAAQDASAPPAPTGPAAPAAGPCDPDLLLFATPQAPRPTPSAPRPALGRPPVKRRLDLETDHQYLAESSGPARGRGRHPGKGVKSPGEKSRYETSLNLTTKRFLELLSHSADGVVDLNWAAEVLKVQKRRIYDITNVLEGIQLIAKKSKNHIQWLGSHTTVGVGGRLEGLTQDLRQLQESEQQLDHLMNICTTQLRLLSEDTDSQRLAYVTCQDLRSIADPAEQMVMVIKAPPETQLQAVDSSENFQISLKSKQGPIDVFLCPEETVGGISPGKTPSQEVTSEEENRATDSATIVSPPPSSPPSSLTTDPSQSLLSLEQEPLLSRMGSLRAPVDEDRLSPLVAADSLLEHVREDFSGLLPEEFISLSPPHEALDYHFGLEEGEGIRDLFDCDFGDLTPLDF
Procedure, shortened: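 First, HepG2 cells were transfected with reporter transcription units. Next, they were dosed for 24 h. Then RNA was isolated, converted to cDNA, PCR-amplified, FAM-labeled, HpaI-digested and analyzed by capillary electrophoresis.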

[11] = ATG_E_Box_CIS: Attagene CIS-FACTORIAL HepG2 Assay for human Enhancer Box (E-box) (AID 2282936); settings: HepG2 E-box cis-reporter transcription, actives raise or lower the signal
Procedure, shortened: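 Endogenous transcription factor activity was sensed in human HepG2 liver cells through transfected cis-promoter reporter units. After 24 h of dosing, total RNA was reverse-transcribed and reporter cDNA resolved by capillary electrophoresis.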

[12] = ATG_M_61_CIS: Attagene CIS-FACTORIAL HepG2 Assay for M61 Transcription Factor (Internal Marker) (AID 2282937); settings: HepG2 Attagene CIS-FACTORIAL M61 internal marker reporter; actives raise or lower the signal
Procedure, shortened: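 HepG2 cells transiently transfected with cis-element-driven multiple reporter transcription units, dosed for 24 h. Reporter mRNA measured by RT-PCR, 6-FAM primer-extension labelling, HpaI digestion and capillary electrophoresis; bidirectional fit versus DMSO baseline.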

[13] = ATG_EGR_CIS: Attagene CIS-FACTORIAL HepG2 Assay for human Early Growth Response 1 (EGR1) (AID 2282938); settings: HepG2 Attagene CIS-FACTORIAL EGR reporter mRNA; actives raise or lower the signal
Procedure, shortened: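 HepG2 cells transiently transfected with cis-promoter-driven multiplexed reporter transcription units; reporter mRNA measured 24 h after compound dosing by RT-PCR, 6-FAM primer extension, HpaI digestion and capillary electrophoresis. Bidirectional fit versus DMSO baseline.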

[14] = ATG_M_19_CIS: Attagene CIS-FACTORIAL HepG2 Assay for M19 Transcription Factor (Internal Marker) (AID 2282939); settings: HepG2 Attagene CIS-FACTORIAL M19 internal marker reporter; actives raise or lower the signal
Procedure, shortened: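 Readout: fluorescent reporter-transcript fragments by capillary electrophoresis after RT-PCR. Human HepG2 liver cells carried transfected MRTU constructs reporting endogenous transcription-factor activity; exposure 24 h. Gain or loss of signal fitted relative to DMSO.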

[15] = ATG_Ets_CIS: Attagene CIS-FACTORIAL HepG2 Assay for human Erythroblast Transformation Specific (ETS) (AID 2282941); settings: HepG2 ETS cis-reporter transcription, actives raise or lower the signal
Procedure, shortened: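 Endogenous transcription factor activity read as reporter mRNA via RT-PCR and capillary electrophoresis, with gain or loss fitted bidirectionally against DMSO. Human HepG2 liver cells, transiently transfected CIS reporter constructs, 24 h exposure.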

[16] = target: Hepatocyte nuclear factor 3-beta (Homo sapiens) (UniProt Q9Y261); assay: ATG_FoxA2_CIS: Attagene CIS-FACTORIAL HepG2 Assay for human Forkhead box A2 (FOXA2) (AID 2282942); settings: HepG2 cis-reporter transcription factor activity, 24 h; actives raise or lower the signal
Hepatocyte nuclear factor 3-beta (Homo sapiens), sequence (Q9Y261 whole entry, looked up): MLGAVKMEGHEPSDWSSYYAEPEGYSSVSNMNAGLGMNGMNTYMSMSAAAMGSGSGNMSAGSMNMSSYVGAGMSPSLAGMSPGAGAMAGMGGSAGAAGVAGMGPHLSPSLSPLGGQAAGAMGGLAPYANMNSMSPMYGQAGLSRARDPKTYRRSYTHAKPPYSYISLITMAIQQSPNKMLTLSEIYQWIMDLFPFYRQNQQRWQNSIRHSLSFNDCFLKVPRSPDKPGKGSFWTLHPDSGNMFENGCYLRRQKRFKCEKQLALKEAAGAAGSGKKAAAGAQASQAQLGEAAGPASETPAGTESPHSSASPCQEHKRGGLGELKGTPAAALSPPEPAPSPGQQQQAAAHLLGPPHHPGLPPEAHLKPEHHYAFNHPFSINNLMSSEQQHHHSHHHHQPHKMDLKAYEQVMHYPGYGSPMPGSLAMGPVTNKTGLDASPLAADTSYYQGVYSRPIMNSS
Procedure, shortened: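 HepG2 cells transiently transfected with multiple cis-regulated reporter transcription units, dosed for 24 h. Reporter mRNA measured by RT-PCR, 6-FAM labelling, HpaI digestion and capillary electrophoresis; bidirectional fitting against DMSO baseline.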

[17] = ATG_FoxO_CIS: Attagene CIS-FACTORIAL HepG2 Assay for human Forkhead box O (FoxO) (AID 2282943); settings: HepG2 Attagene cis-reporter, FoxO element, mRNA; actives raise or lower the signal
Procedure, shortened: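 HepG2 cells transiently transfected with cis-promoter-driven multiple reporter transcription units; 24 h after chemical dosing, reporter mRNA quantified by RT-PCR, fluorescent primer extension, HpaI digestion and capillary electrophoresis. Bidirectional fitting versus DMSO baseline.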

[18] = ATG_GLI_CIS: Attagene CIS-FACTORIAL HepG2 Assay for human Zinc Finger Protein GLI1 (AID 2282945); settings: HepG2, Attagene cis-factorial reporter mRNA, GLI element; actives raise or lower the signal
Procedure, shortened: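 HepG2 cells transiently transfected with cis-promoter multiplexed reporter units report endogenous transcription factor activity. After 24 h chemical exposure, reporter mRNA was quantified by RT-PCR, 6-FAM labelling, HpaI digestion and capillary electrophoresis, with bidirectional fitting against DMSO.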

[19] = ATG_GATA_CIS: Attagene CIS-FACTORIAL HepG2 Assay for human GATA Binding Protein (AID 2282944); settings: HepG2 GATA cis-element reporter, Attagene multiplex mRNA; actives raise or lower the signal
Procedure, shortened: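 Read-out: fluorescent reporter mRNA fragments resolved by capillary electrophoresis after RT-PCR. Human liver HepG2 cells carried transiently transfected cis-regulated reporter constructs; chemicals incubated 24 h; gain or loss of signal fitted relative to DMSO.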

Compound: CCC(C)=O
- outcome [1]: inactive
- outcome [2]: inactive
- outcome [3]: inactive
- outcome [4]: inactive
- outcome [5]: inactive
- outcome [6]: inactive
- outcome [7]: inactive
- outcome [8]: inactive
- outcome [9]: inactive
- outcome [10]: inactive
- outcome [11]: inactive
- outcome [12]: inactive
- outcome [13]: inactive
- outcome [14]: inactive
- outcome [15]: inactive
- outcome [16]: inactive
- outcome [17]: inactive
- outcome [18]: inactive

Compound: CCO/C=C1\N=C(c2ccccc2)OC1=O
- outcome [1]: inactive
- outcome [2]: inactive
- outcome [3]: inactive
- outcome [4]: inactive
- outcome [5]: inactive
- outcome [6]: inactive
- outcome [7]: inactive
- outcome [8]: inactive
- outcome [9]: inactive
- outcome [10]: inactive
- outcome [11]: inactive
- outcome [12]: inactive
- outcome [13]: inactive
- outcome [14]: inactive
- outcome [15]: inactive
- outcome [16]: inactive
- outcome [19]: inactive
- outcome [18]: inactive

Compound: COc1ccc(OC)c(N=Nc2c(O)ccc3ccccc23)c1
- outcome [1]: inactive
- outcome [2]: inactive
- outcome [3]: inactive
- outcome [4]: inactive
- AC50 [5]: 0.51 µM (active)
- outcome [6]: inactive
- outcome [7]: inactive
- outcome [8]: inactive
- outcome [9]: inactive
- outcome [10]: inactive
- outcome [11]: inactive
- outcome [12]: inactive
- outcome [13]: inactive
- outcome [14]: inactive
- outcome [15]: inactive
- outcome [17]: inactive
- outcome [19]: inactive
- outcome [18]: inactive

Compound: CC(=O)OCCCc1ccccc1
- outcome [1]: inactive
- outcome [2]: inactive
- outcome [3]: inactive
- outcome [4]: inactive
- outcome [5]: inactive
- outcome [6]: inactive
- outcome [7]: inactive
- outcome [8]: inactive
- outcome [9]: inactive
- outcome [10]: inactive
- outcome [11]: inactive
- outcome [12]: inactive
- outcome [13]: inactive
- outcome [14]: inactive
- outcome [15]: inactive
- outcome [17]: inactive
- outcome [19]: inactive
- outcome [18]: inactive

Compound: CCOc1ccc(NC(=O)CC(C)=O)cc1
- outcome [1]: inactive
- outcome [2]: inactive
- outcome [3]: inactive
- outcome [4]: inactive
- outcome [5]: inactive
- outcome [6]: inactive
- outcome [7]: inactive
- outcome [8]: inactive
- outcome [9]: inactive
- outcome [10]: inactive
- outcome [12]: inactive
- outcome [13]: inactive
- outcome [14]: inactive
- outcome [15]: inactive
- outcome [16]: inactive
- outcome [17]: inactive
- outcome [19]: inactive

Compound: NC(=S)NNC(N)=S
- outcome [1]: inactive
- outcome [2]: inactive
- outcome [3]: inactive
- outcome [4]: inactive
- outcome [5]: inactive
- outcome [6]: inactive
- outcome [7]: inactive
- outcome [8]: inactive
- outcome [9]: inactive
- outcome [10]: inactive
- outcome [11]: inactive
- outcome [12]: inactive
- outcome [13]: inactive
- outcome [14]: inactive
- outcome [15]: inactive
- outcome [16]: inactive
- outcome [17]: inactive
- outcome [18]: inactive

Compound: Nc1ccccc1[N+](=O)[O-]
- outcome [1]: inactive
- outcome [2]: inactive
- outcome [3]: inactive
- outcome [4]: inactive
- outcome [5]: inactive
- outcome [6]: inactive
- outcome [7]: inactive
- outcome [8]: inactive
- outcome [9]: inactive
- outcome [10]: inactive
- outcome [11]: inactive
- outcome [12]: inactive
- outcome [13]: inactive
- outcome [14]: inactive
- outcome [15]: inactive
- outcome [17]: inactive

Compound: c1ccc2[nH]cnc2c1
- outcome [1]: inactive
- outcome [2]: inactive
- outcome [3]: inactive
- outcome [4]: inactive
- outcome [5]: inactive
- outcome [6]: inactive
- outcome [7]: inactive
- outcome [8]: inactive
- outcome [9]: inactive
- outcome [10]: inactive
- outcome [11]: inactive
- outcome [12]: inactive
- outcome [13]: inactive
- outcome [14]: inactive
- outcome [15]: inactive
- outcome [16]: inactive
- outcome [17]: inactive
- outcome [18]: inactive
